Measurements published in the supplement of paper PMC13380429.
Values without a mark were called inactive.

Tested on: Vero E6 infected with SARS-CoV-2
Test: inhibition of SARS-CoV-2 cytopathic effect; higher = more antiviral protection, active = above 15
Conditions: 48 h

| SMILES | inhibition of SARS-CoV-2 cytopathic effect (1 nM) | inhibition of SARS-CoV-2 cytopathic effect (8.33 nM) | inhibition of SARS-CoV-2 cytopathic effect (100 nM) | inhibition of SARS-CoV-2 cytopathic effect (833.33 nM) | inhibition of SARS-CoV-2 cytopathic effect (10000 nM) |
| --- | --- | --- | --- | --- | --- |
| COc1ccc(S(=O)(=O)N(C(C)=O)c2ccccc2/C=C/c2cc[n+]([O-])cc2)cc1 | 2.08% | 0.26% | -2.17% | -2.71% | -2.49% |
| COc1ccc(CC2NCCc3c2[nH]c2ccc(C)cc32)c(Cl)c1OC (stereo not given) | 0.04% | 1.87% | 6.67% | -1.77% | -7.05% |
| CC(C)(N)c1cc(C(=O)N[C@@H]2CCc3ccc(Oc4ccnc5c4CCC(=O)N5)cc3C2)cc(C(F)(F)F)c1 | 0.3% | 1.69% | 1.9% | -3.12% | -8.56% |
| CN(C)CC[C@@H](c1ccc(Cl)cc1)c1ccccn1 [chlorphenamine] | 0.315% | 1.98% | -0.53% | 0.17% | -5.02% |
| Cc1cn2c(N)c(Cl)cc(C(=O)NCC3CCN(CC(C)C)CC3)c2n1 | 2.35% | 1.24% | 2.96% | 3.33% | 0.75% |
| CN(C)CCOC(=O)COc1ccc(Cl)cc1 [meclofenoxate] | 2.47% | 0.23% | 1.17% | 1.28% | 1.66% |
| N#Cc1ccc2[nH]cc(CCCCN3CCN(c4ccc5oc(C(N)=O)cc5c4)CC3)c2c1 [vilazodone] | 0.76% | 1.07% | 0.51% | 1.56% | -3.06% |
| OC[C@H]1O[C@H]([S-])[C@H](O)[C@@H](O)[C@@H]1O.[Au+] [aurothioglucose] | 0.67% | -0.7% | -0.3% | 0.93% | 0.69% |
| C/C(=C\c1ccc(C(=O)O)cc1)c1ccc2c(c1)C(C)(C)CCC2(C)C | -0.5% | -1.23% | -2.43% | 0.15% | 3.67% |
| CC1=C(C(=O)OC2CCCCC2)C(c2ccc([N+](=O)[O-])cc2)C2=C(CC(C)(C)CC2=O)N1 (stereo not given) | -1.14% | -1.2% | -1.86% | 1.14% | 23.1% (active) |
| CC(C)n1nc(-c2ccc3oc(N)nc3c2)c2c(N)ncnc21 | 1.94% | 2.32% | 1.66% | -3.23% | -4.59% |
| C[C@@H]1NC(=O)[C@@H]2CCCN2C(=O)[C@H](CC(N)=O)NC(=O)[C@@H]2CSSC[C@H](N)C(=O)N[C@H]3CSSC[C@H](NC1=O)C(=O)N[C@@H]([C@@H](C)O)C(=O)NCC(=O)N[C@H](C(=O)N[C@@H](Cc1ccc(O)cc1)C(=O)O)CSSC[C@H](NC(=O)[C@H](Cc1ccc(O)cc1)NC(=O)[C@H](CCC(=O)O)NC3=O)C(=O)N2 [linaclotide] | -2.9% | 0.88% | 1.75% | 1% | 3.24% |
| O=C(Nc1cnc(Cl)nc1)c1ccc(F)c(F)c1 | 1.95% | 1.13% | 2.59% | -0.85% | 0.14% |
| Cc1ccc(CC2(O)CCN(CCOc3ccc(O)cc3)CC2)cc1 | -5.34% | 1.47% | 3.16% | -0.31% | 1.64% |
| CS(=O)(=O)c1ccc(-c2cc(Br)sc2-c2ccc(F)cc2)cc1 | 3.29% | -0.45% | -5.25% | -3.46% | -5.5% |
| CC(C)[C@H](CO)Nc1nc(Nc2cc(N)cc(Cl)c2)c2ncn(C(C)C)c2n1 [aminopurvalanol-a] | 4.14% | 0.51% | -1.34% | -0.35% | -6.98% |
| CCC(=O)O[C@@H]1CC(=O)O[C@H](C)C/C=C/C=C/[C@H](OC(C)=O)[C@H](C)C[C@H](CC=O)[C@H](O[C@@H]2O[C@H](C)[C@@H](O[C@H]3C[C@@](C)(OC(C)=O)[C@@H](OC(=O)CC)[C@H](C)O3)[C@H](N(C)C)[C@H]2O)[C@H]1OC [miocamycin] | 2.92% | 1.39% | 1.33% | 3.25% | -2.09% |
| COc1ccccc1OC(=O)c1ccccc1OC(C)=O [guacetisal] | -0.24% | -1.18% | 1.85% | 4.31% | -0.68% |
| CCN1C(C)(C)CC(Oc2ccc(C(=O)Nc3ccc(NC(=O)Nc4cc(C(C)(C)C)on4)cc3)nc2)CC1(C)C | -2.79% | -0.55% | -1.48% | -1.05% | -4.86% |

| SMILES | inhibition of SARS-CoV-2 cytopathic effect (1 nM) | inhibition of SARS-CoV-2 cytopathic effect (8.33 nM) | inhibition of SARS-CoV-2 cytopathic effect (100 nM) | inhibition of SARS-CoV-2 cytopathic effect (833.33 nM) | inhibition of SARS-CoV-2 cytopathic effect (10000 nM) |
| --- | --- | --- | --- | --- | --- |
| C[C@]12CCC(=O)C=C1CC[C@@H]1[C@@H]2CC[C@@]2(C)[C@H]1CC[C@]2(C)O [17-alpha-Methyltestosterone] | 0.59% | 1.3% | -0.05% | 1.19% | 1.92% |
| CCOC(=O)CCNc1cc(N2CCc3ccccc3CC2)nc(-c2ccccn2)n1 | -5.53% | 0.27% | 1.52% | 1.83% | -0.53% |
| CN1[C@@H]2CC[C@H]1C[C@@H](OC(=O)N1Cc3ccccc3NC1=O)C2 | -1.09% | -0.87% | 1.69% | 1.84% | -0.21% |
| CN1CCN(c2c(F)cc3c(=O)c(C(=O)O)cn(CCF)c3c2F)CC1 [fleroxacin] | -1.94% | -0.15% | 1.24% | 0.81% | -1.08% |
| CC(C)(O)C(Cl)(Cl)Cl [chlorobutanol] | 0.34% | 1.76% | 0.44% | 1.86% | -2.07% |
| CC(COc1ccccc1)N(CCCl)Cc1ccccc1 (stereo not given) [phenoxybenzamine] | 2.45% | 2.51% | 1.57% | 0.91% | -0.17% |
| COC(=O)[C@H](c1ccccc1Cl)N1CCc2sccc2C1 [clopidogrel] | 0.4% | 0.66% | 1.82% | -3.38% | -0.85% |
| CCC[C@H]1C(=O)N2C(N(C)C)=Nc3ccc(C)cc3N2C1=O [azapropazone] | -0.8% | -0.4% | -0.47% | -0.49% | -3.61% |
| C(=C\c1ccccc1)/CN1CCN(CCOC(c2ccccc2)c2ccccc2)CC1 | -2.82% | 0.59% | -0.97% | 0.92% | 4.63% |
| NC[C@@H]1CC[C@@H](N)[C@@H](O[C@H]2[C@H](O)[C@@H](O[C@H]3O[C@H](CO)[C@@H](O)[C@H](N)[C@H]3O)[C@H](N)C[C@@H]2N)O1 [dibekacin] | 5.18% | -1.26% | 1.67% | 2% | 1.51% |
| COC(=O)C1=C(C)NC(C)=C(C(=O)OC2CCCN(Cc3ccccc3)C2)C1c1cccc([N+](=O)[O-])c1 (stereo not given) [benidipine] | -0.65% | -0.51% | -1.47% | -0.97% | -3.67% |
| Cc1ccc(-c2ncc(Cl)cc2-c2ccc(S(C)(=O)=O)cc2)cn1 [etoricoxib] | 2.49% | 0.25% | -0.65% | -1.22% | -1.11% |
| Nc1ccc(S(=O)(=O)Nc2ccccn2)cc1 [sulfapyridine] | -1.16% | 0.08% | 0.38% | -1.04% | -4.35% |
| O=C1Cc2cc(CCN3CCN(c4nsc5ccccc45)CC3)c(Cl)cc2N1 [ziprasidone] | -0.08% | -2.01% | -0.35% | 0.78% | -2.66% |
| CCN1CCCC1=O [1-ethyl-2-pyrrolidone] | -1.68% | 2.91% | 3.54% | -0.7% | -2.48% |
| O=C(Nc1ccc(F)cc1)N1CCc2ccccc2[C@@H]1c1ccc(C(F)(F)F)cc1 | 0.09% | -1.41% | -0.59% | -1.97% | -1.53% |
| O=C(O)c1cc(/N=N/c2ccc(S(=O)(=O)Nc3ccccn3)cc2)ccc1O [sulfasalazine] | -0.13% | -2.23% | -0.23% | -1.38% | 0.47% |
| CCn1cc(-c2ccnc3[nH]c(-c4cccc(CN(C)C)c4)cc23)c(-c2ccc(NC(=O)N(C)C)cc2)n1 | 0.02% | -2.56% | -1.67% | -3.22% | 1.16% |
| CC(CCc1ccccc1)NCC(O)c1ccc(O)c(C(N)=O)c1 (stereo not given) [labetalol] | -0.33% | 0.13% | 0.47% | 0.67% | -2.41% |
